Cy5 interf NS3h – counter-screen for HCV NS3 helicase inhibitors: fluorescence interference; Cy5-dT15 DNA with NS3h; actives lie on both sides; signal over control mean, under 1 quenches; 6% of 16,000 active; fluorescence interference ratio at 100 µM;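 active means compound fluorescence over control fluorescence at most 0.8, a quencher, or at least a set upper limit, an enhancer; inactive means ratio between 0.8 and the set upper limit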
HCV NS3h FP – blocks HCV NS3 helicase binding to DNA | 1.6% of 16,000 active | inhibition, % at 100 µM | NS3h Cy5-dT15 DNA binding, fluorescence polarization | AID 687043;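 active means inhibition above the average over every tested compound plus 3 SD, cut at about 40% in these data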
HCV NS3h conf – hepatitis C NS3 helicase inhibition, confirmation; inhibition, % at 100 µM; NS3h binding to Cy5-dT15 DNA, fluorescence polarization; AID 720485; 20% of 240 active; shares compounds with HCV NS3h FP;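 active means percent inhibition of 50% or more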
SSB FP counter – disrupts E. coli SSB binding to DNA in counter-screen | shares compounds with HCV NS3h FP | inhibition, % at 100 µM | E. coli SSB binding Cy5-dT15, fluorescence polarization | 40% of 240 active | AID 720486;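 active means inhibition of at least 50%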;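 further: displacers lower Cy5 polarization so higher inhibition means more SSB displaced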
Target sequence (P0AGE0 whole entry, looked up): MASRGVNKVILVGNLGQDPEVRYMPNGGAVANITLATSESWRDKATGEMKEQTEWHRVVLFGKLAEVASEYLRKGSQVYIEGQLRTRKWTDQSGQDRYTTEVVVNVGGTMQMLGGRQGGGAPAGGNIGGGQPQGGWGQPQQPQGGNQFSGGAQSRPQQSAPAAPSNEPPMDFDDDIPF
Cy5 SSB interf – Cy5 fluorescence interference in NS3h counter-screen; Cy5-dT15/E. coli SSB fluorescence interference; actives lie on both sides; 8% of 240 active; fluorescence interference ratio at 100 µM; shares compounds with HCV NS3h FP;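 active means fluorescence interference ratio at or above 1.2, signal boosting, or at or below 0.8, signal quenching; inactive means ratio between 0.8 and 1.2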
Cy5 fluor confirm – confirmation counter-screen for HCV NS3 helicase inhibitors: fluorescence interference. shares compounds with HCV NS3h FP. Cy5-dT15 DNA/NS3h fluorescence interference counterscreen. fluorescence interference ratio at 100 µM, hits read low. 44% of 240 active;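 active means fluorescence interference ratio at or below 0.8 quencher or at or above a set limitenhancer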
Hits are given with their value; . = inactive; / = no result given. Most compounds without a hit are left out; they make up all but 6.8% or so of the library.

SMILES	Cy5 interf NS3h	HCV NS3h FP	HCV NS3h conf	SSB FP counter	Cy5 SSB interf	Cy5 fluor confirm
CN(C)CCNC(=O)c1ccc(F)cc1	.	.	/	/	/	/
N#CC1=C(S)NC(=O)C(C#N)C12CCCCC2 (stereo unspecified)	.	44	.	.	.	.
O=C(Nc1ccccc1)Nc1nnc(/C=C/c2ccccc2)s1	.	.	/	/	/	/
S=C(NCCOCCOCCNC(=S)Nc1ccccc1)Nc1ccccc1	.	.	/	/	/	/
O=C1C(=Cc2ccccc2F)C(=O)c2ccccc21	.	61	.	.	.	0.74
CCOc1ccccc1NC(=O)CN(c1ccc(OC)cc1)S(C)(=O)=O	.	.	/	/	/	/
COc1ccc(NC2=CC(=O)CC(c3ccco3)C2)cc1OC (stereo unspecified)	.	.	/	/	/	/
O=C(/C=C/c1ccccc1)NC(=S)Nc1ccc(NC(=O)c2ccco2)cc1	.	.	/	/	/	/
CC(C)(NO)/C(=N/O)c1ccc(F)cc1	.	.	/	/	/	/
Cc1ccccc1NC(=O)C(=O)NCCc1ccccc1	.	.	/	/	/	/
CC(C)=C(NC(=O)c1ccccc1)C(=O)NCc1ccccc1Cl	.	.	/	/	/	/
Cc1c(NC(=O)C(C)Oc2ccccc2)cccc1NC(=O)C(C)Oc1ccccc1 (stereo unspecified)	.	.	/	/	/	/
COc1ccc(NC(=O)C2(c3ccccc3)CC2(Cl)Cl)cc1 (stereo unspecified)	.	.	/	/	/	/
O=C(Nc1ccc(Nc2ccccc2)c2c1C(=O)c1ccccc1C2=O)c1ccccc1	.	.	/	/	/	/
CCOc1cc(/C=C2/SC(=S)NC2=O)cc(Br)c1OCc1ccc(F)cc1	.	83	.	.	.	.
O=C(Nc1ccc(Cl)cc1)c1cc2ccccc2cc1O	.	.	/	/	/	/
C=CCc1ccccc1OCCOc1cccc(/C=C2/SC(=S)N(C)C2=O)c1	1.24	.	/	/	/	/
NS(=O)(=O)c1ccc(CNS(=O)(=O)c2ccc(Br)cc2)cc1	.	.	/	/	/	/
Cc1ccc(C(=O)O)cc1-n1c(C)ccc1C	1.4	82	89	89	.	.
CC(=O)Nc1ccccc1NC(=O)c1ccc(F)cc1	.	.	/	/	/	/
O=C(Oc1ccc(Cl)cc1)c1ccccc1	.	54	50	60	.	1.2
O=C(/C=C/c1cccc(C(F)(F)F)c1)Nc1cccc(Br)c1	.	.	/	/	/	/
CC(=O)c1ccc2c(c1)c1ccccc1n2C	.	.	/	/	/	/
COC(=NS(=O)(=O)c1ccc(Cl)cc1)c1ccccc1	.	.	/	/	/	/
COc1ccc(N(CC(=O)Nc2ccccc2)S(C)(=O)=O)c(OC)c1	.	.	/	/	/	/
SMILES	Cy5 interf NS3h	HCV NS3h FP	HCV NS3h conf	SSB FP counter	Cy5 SSB interf	Cy5 fluor confirm
O=[N+]([O-])c1ccc(Cl)c(S(=O)(=O)NCc2ccccn2)c1	.	.	/	/	/	/
COC(=O)CN(c1ccccc1)S(=O)(=O)c1ccccc1[N+](=O)[O-]	.	.	/	/	/	/
Cc1ccc(C(O)=C2C(=O)C(=O)N(c3nccs3)C2c2cccs2)cc1 (stereo unspecified)	.	.	/	/	/	/
COc1ccccc1C(NC(=O)C(C)C)c1ccc2cccnc2c1O (stereo unspecified)	.	.	/	/	/	/
C/C(=N/N=C1\NC(=O)C(CC(=O)Nc2ccc(Cl)cc2Cl)S1)c1ccc(Cl)cc1 (stereo unspecified)	.	.	/	/	/	/
CCOc1ccccc1NC(=O)c1ccc(CN(c2ccccc2)S(C)(=O)=O)cc1	.	.	/	/	/	/
O=C(CC1S/C(=N/N=C\c2ccccc2)NC1=O)Nc1ccccc1Br (stereo unspecified)	.	.	/	/	/	/
O=C1N=c2ccccc2=C1N=Nc1nc(O)c(-c2c(O)[nH]c3ccccc23)s1	0.4	124	.	.	0.76	0.73
COc1ccc(C(=O)Nc2ccc(S(=O)(=O)Nc3cc(OC)ncn3)cc2)c(OC)c1	.	.	/	/	/	/
C/C(=N/N=C1\NC(=O)C(CC(=O)Nc2ccc(Cl)cc2Cl)S1)c1ccc(F)cc1 (stereo unspecified)	1.22	.	/	/	/	/
Cc1ccccc1NC(=O)CSCc1ccccc1	.	.	/	/	/	/
CCOc1ccc(C(=O)Nc2ccc(OC)c(Cl)c2)cc1	.	.	/	/	/	/
COCC(O)CN1CCN(c2ccc([N+](=O)[O-])cc2Cl)CC1 (stereo unspecified)	.	.	/	/	/	/
COc1ccc(C(=O)NCCNc2ccc([N+](=O)[O-])cc2)cc1OC	.	.	.	.	.	0.72
COc1ccc(OC)c(C2C3=C(CC(C)(C)CC3=O)OC3=C2C(=O)CC(C)(C)C3)c1	.	.	/	/	/	/
COc1ccc(C(=O)CC(c2cccs2)S(=O)(=O)c2ccccc2)cc1 (stereo unspecified)	.	.	/	/	/	/
CN(C)/C=C/C=C/C=C1\CCC/C(=C\C=C\N(C)C)C1=O	.	55	.	110	.	.
CC1=C(C(=O)OCc2ccccc2)C(c2ccccn2)C2=C(CCCC2=O)N1 (stereo unspecified)	.	.	/	/	/	/
Cc1ccc(-c2cc(NC(=O)c3ccc(Cl)cc3Cl)n[nH]2)cc1	.	.	/	/	/	/
CCCCCC12CCC(O)(CC1)C/C2=N\NS(=O)(=O)c1ccc(C)cc1	0.73	.	/	/	/	/
Cn1c2ccc(CC(N)=O)cc2c2cc(CC(N)=O)ccc21	.	44	.	.	.	.
CN1C(=O)/C(=C/c2ccccc2F)SC1=S	.	.	/	/	/	/
Nc1c(Cl)cc(N2C(=O)C=CC2=O)cc1Cl	.	54	62	.	.	.
Nc1cccc(NC(=O)c2ccco2)c1	.	.	/	/	/	/
CN(C)c1ccc(N2C(=O)C=CC2=O)cc1	.	65	.	.	.	0.76
SMILES	Cy5 interf NS3h	HCV NS3h FP	HCV NS3h conf	SSB FP counter	Cy5 SSB interf	Cy5 fluor confirm
CC(=O)OCCCN1C(=O)c2ccc(S(=O)(=O)c3ccc4c(c3)C(=O)N(CCCOC(C)=O)C4=O)cc2C1=O	.	.	/	/	/	/
COc1ccc(C2CC(C(F)(F)F)n3ncc(C(=O)Nc4cccc(C(C)O)c4)c3N2)cc1OC (stereo unspecified)	0.7	.	/	/	/	/
Cc1ccc2[nH]c(O)c(N=NC(=O)COc3ccccc3)c2c1Br	.	.	/	/	/	/
Cc1ccc(C)n1-c1ccc(OCC(=O)O)cc1	1.4	82	78	95	.	.
O=C(Nc1cc(Cl)cc(Cl)c1)C(c1ccccc1)c1ccccc1	.	.	/	/	/	/
CC(CCC(=O)Nc1ccc(F)cc1)CC(=O)Nc1ccc(F)cc1 (stereo unspecified)	.	.	/	/	/	/
Cc1ccc(NC(=O)c2cccc(Cl)c2)cc1Cl	.	.	/	/	/	/
O=C1NN(c2ccc(F)c(Cl)c2)C(=O)/C1=C\c1ccc(-c2cccc(C(=O)O)c2)o1	0.8	43	.	.	.	.
COc1ccc(N2C(=O)C=CC2=O)cc1	0.77	84	.	.	.	0.77
CCc1ccc(NC(=O)c2ccc(Cl)cc2Cl)cc1	.	.	/	/	/	/
O=C1NC(=O)C(=Cc2cccc(OCc3ccc(Cl)cc3Cl)c2)C(=O)N1	.	.	.	.	.	0.74
Cc1cc(NC(=O)c2ccccc2I)ccc1-c1cc2ccccc2oc1=O	.	.	/	/	/	/
CCCOc1c(Br)cc(C2C3=C(CC(C)(C)CC3=O)OC3=C2C(=O)CC(C)(C)C3)cc1OC	.	.	/	/	/	/
COC(=O)c1ccc(-n2c(C)cc(/C=C(\C#N)C(=O)Nc3ccccc3)c2C)cc1	.	.	/	/	/	/

Bioassay records as filed in PubChem BioAssay.
